According to PMC4336329 (PLoS ONE, 2015):
The whole screen tested about 310,000 compounds, of which about 2,200 (0.71%) showed an effect of 50% or more. Effects have a minus sign here. Many of the other results were omitted from the sample, so strong results are more common in it than they were.

What follows are compounds tested against human ether-à-go-go-related gene (hERG) potassium channel (human, UniProt Q12809) (assay: primary screen, population patch clamp on CHO cells stably expressing hERG; higher = less effect of the substance).
Chain of human ether-à-go-go-related gene (hERG) potassium channel (Q12809 whole entry, looked up): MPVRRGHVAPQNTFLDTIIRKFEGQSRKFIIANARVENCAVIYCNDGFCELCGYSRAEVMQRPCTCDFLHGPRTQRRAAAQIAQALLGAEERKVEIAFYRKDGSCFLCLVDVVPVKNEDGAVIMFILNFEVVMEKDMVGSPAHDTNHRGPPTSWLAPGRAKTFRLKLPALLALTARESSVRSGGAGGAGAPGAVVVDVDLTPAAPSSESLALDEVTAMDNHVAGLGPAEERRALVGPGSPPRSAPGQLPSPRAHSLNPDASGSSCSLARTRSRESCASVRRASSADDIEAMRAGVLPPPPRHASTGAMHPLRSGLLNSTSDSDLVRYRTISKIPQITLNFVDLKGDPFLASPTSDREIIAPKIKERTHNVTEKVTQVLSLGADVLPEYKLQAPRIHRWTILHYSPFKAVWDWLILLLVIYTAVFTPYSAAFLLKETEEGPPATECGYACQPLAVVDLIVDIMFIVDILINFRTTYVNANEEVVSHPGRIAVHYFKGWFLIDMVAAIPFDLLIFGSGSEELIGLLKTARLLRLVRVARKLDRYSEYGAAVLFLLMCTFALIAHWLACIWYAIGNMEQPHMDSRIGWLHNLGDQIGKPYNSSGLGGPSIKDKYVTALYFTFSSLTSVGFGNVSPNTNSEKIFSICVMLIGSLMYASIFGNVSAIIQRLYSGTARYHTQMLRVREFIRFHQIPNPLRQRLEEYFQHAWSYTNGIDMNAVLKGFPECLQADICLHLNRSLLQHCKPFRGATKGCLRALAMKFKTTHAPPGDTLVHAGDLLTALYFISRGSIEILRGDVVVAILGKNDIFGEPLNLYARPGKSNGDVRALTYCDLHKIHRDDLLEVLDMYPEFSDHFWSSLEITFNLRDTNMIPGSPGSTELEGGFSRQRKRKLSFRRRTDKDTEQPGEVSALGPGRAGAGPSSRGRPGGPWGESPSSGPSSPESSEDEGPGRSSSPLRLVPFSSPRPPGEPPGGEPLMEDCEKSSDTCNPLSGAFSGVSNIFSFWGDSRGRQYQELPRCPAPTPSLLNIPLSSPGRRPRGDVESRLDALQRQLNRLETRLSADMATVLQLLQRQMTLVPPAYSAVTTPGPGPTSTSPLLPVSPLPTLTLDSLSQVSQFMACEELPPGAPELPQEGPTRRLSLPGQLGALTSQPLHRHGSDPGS

| SMILES | hERG current change (%, negative = inhibition) at 1uM [%] |
| --- | --- |
| CO/N=C/c1ccc(N2CCN(C(=O)c3cccc(C(F)(F)F)c3)CC2)c([N+](=O)[O-])c1 | -2.38 |
| CCOc1ccc(C(=O)Nc2ccccc2N2CCN(C(=O)c3ccccc3)CC2)cc1[N+](=O)[O-] | -84 |
| CCn1c(=N)n(CC(O)COc2ccc(C)cc2)c2ccccc21.Cl (stereo not shown) | -16.8 |
| O=C(CCCN1CCC(C(=O)c2ccc(F)cc2)CC1)c1ccc(F)cc1 | -86.2 |
| CC(NC(=O)Cc1ccccc1)c1cc2c(cc1Br)OCCCO2 (stereo not shown) | 6.49 |
| N#Cc1nc(COc2ccc(F)cc2)oc1N1CCN(Cc2ccccc2)CC1 | -51 |
| COc1ccccc1C(=O)Nc1ccc2nc3n(c(=O)c2c1)CCCC3 | -2.02 |
| O=C(O)c1ccc(N/N=C/c2ccncc2)cc1 | 10 |
| Cc1cccc(Cn2c(N3CCN(CCO)CC3)nc3c2c(=O)[nH]c(=O)n3C)c1 | 7.07 |
| CC(=O)Nc1ccc(S(=O)(=O)N2CCN(S(=O)(=O)c3ccccc3)CC2)cc1 | 10.1 |
| CCOC(=O)c1c(C2CC2)csc1NC(=O)CSCc1c(C)noc1C | 11.4 |
| O=C(OCC(=O)N1CCOCC1)c1ccccc1O | 13.6 |
| CC(=O)Nc1ccc(S(=O)(=O)Oc2ccc(N3C(=O)C4CCCCC4C3=O)cc2)cc1 (stereo not shown) | 15.5 |
| Cc1ccc(C2=NN(CCC(=O)NCCCN3CCOCC3)C(=O)CC2)cc1 | -9.94 |
| Cc1ccc(C(=O)c2coc3ccc(O)c(CN(C)C)c23)cc1.Cl | -16.2 |
| Cc1cccc(NC(=O)CNC(=O)COc2ccc(C(=O)c3ccc(F)cc3)cc2)c1C | 1.92 |
| COC(=O)[C@@H]1C[C@]2(OC(=O)c3ccccc3)C=CC(=O)C[C@@H]2N1C(=O)OCc1ccccc1 | 11.9 |
| O=C(CCC(=O)OCc1cccc([N+](=O)[O-])c1)Nc1ccccc1Cl | 2.86 |
| O=C(O)c1ccc(SCc2cnc(Cl)s2)cc1 | -79.6 |
| COc1ccc(-n2c(Cc3cccn3C)nnc2SCC(=O)Nc2ccccc2OC)cc1 | -4.23 |
| c1ccc(Cc2noc(CN3CCCN(C4Cc5ccccc5C4)CC3)n2)cc1 | -66 |
| CCN(Cc1ccc(NC(C)=O)cc1)CC1CCCN(CCc2cccc(F)c2)C1 (stereo not shown) | 9.42 |
| CC(=O)Nc1ccc2[nH]c3ccccc3c2c1 | 3.08 |
| COc1cc(OC)cc(C(=O)NCC2CCCN(Cc3ccc(SC)cc3)C2)c1 (stereo not shown) | -34.6 |
| CC(=O)c1ccc2c(c1)OCCOCCOCCO2 | 12.3 |
| Cc1ccc(-c2cc(C(=O)N3CCCc4ccccc43)no2)cc1 | -75.5 |

| SMILES | hERG current change (%, negative = inhibition) at 1uM [%] |
| --- | --- |
| CC(=O)Nc1ccc(S(=O)(=O)NCCC(=O)OCC(=O)c2ccccc2)cc1 | 6.41 |
| CC1CCc2nc3ccccc3c(C(=O)OCC(=O)NC3CCS(=O)(=O)C3)c2C1 (stereo not shown) | 13 |
| O=C(CSc1ccc2nnc(-c3ccncc3)n2n1)NCc1ccco1 | -7.28 |
| O=C(c1ccccc1)N1CCN(CCc2ccccn2)CC1 | 16.3 |
| COc1ccc(-c2nnc3ccc(SCC(=O)N4CCCCC4)nn23)cc1OC | 6.34 |
| Cc1oc(-c2cccc(Cl)c2)nc1CN1CCC(C(=O)NCc2cccnc2)CC1 | -13 |
| CCOc1ccc(NC(=O)CN2CCN(S(=O)(=O)c3ccc(Cl)cc3)CC2)cc1 | 10.8 |
| O=C(COc1ccccc1)Nc1c(C(=O)N2CCC(N3CCCCC3)CC2)oc2ccccc12 | -9.1 |
| O=C(Nc1ccccc1N1CCN(C(=O)c2ccccc2)CC1)c1ccc(Cl)cc1 | -7.21 |
| Cc1oc(-c2ccc(Cl)cc2)nc1CN1CCC(C(=O)NCc2ccco2)CC1 | -58.3 |
| CCOc1ccc(C(=O)NCC(=O)N2CCN(C/C=C/c3ccccc3)CC2)cc1OCC | -1.35 |
| CCOc1ccc(CN2CCN(Cc3nc(C(C)C)cs3)CC2CCO)cc1 (stereo not shown) | -85.5 |
| COc1cccc(NC(=O)NCCCN2CCN(c3ccc(F)cc3)CC2)c1 | -51 |
| N#Cc1ccc(C2=CC(=O)C[C@H](c3ccc(F)cc3)C2)cc1 | -61.4 |
| Cc1ccc(-c2csc(N3CCC(NS(=O)(=O)c4ccc5c(c4)OCCO5)CC3)n2)cc1 | 9.83 |
| COC(=O)c1cccc(NC(=O)c2ccc(S(=O)(=O)N3CCN(C)CC3)cc2)c1 | 16.5 |
| CC(=O)c1cccc(-n2nnnc2SCC(=O)Nc2cc(C)on2)c1 | 12.1 |
| COc1ccc(-c2coc3c(CN4CCCCC4C)c(O)ccc3c2=O)cc1 (stereo not shown) | 7.15 |
| CCN(CC)S(=O)(=O)c1ccc(C2CNC(=O)C2)cc1 (stereo not shown) | -53.8 |
| CCOc1ccccc1N1CCN(CC(=O)Nc2ccccc2C(=O)NC2CC2)CC1 | -23.5 |
| Cc1cccn2c(CN[C@@H]3CCCC[C@H]3c3ccccc3)c(C(=O)N3CCOCC3)nc12 | 4.31 |
| N#Cc1ccc(-c2ccc(OCC(O)CN3CCOCC3)cc2)cc1 (stereo not shown) | 7.69 |
| O=C1N(Cc2cccnc2)C[C@@H]2C[C@@H](c3cccc(OCc4ccccc4)c3)N3CCC[C@@]123 | -17.8 |
| CCOc1ccc(N(C(=O)c2cnccn2)C(C(=O)NC2CCCCC2)c2ccc(O)cc2)cc1 (stereo not shown) | 12.4 |
| COc1ccc(N(CC(=O)NC2CC3CCC2C3)S(=O)(=O)c2ccc(C)c([N+](=O)[O-])c2)cc1 (stereo not shown) | 10.2 |
| COCc1ccc(CN2CCCC(CCC(=O)NCc3cccc(OC)c3)C2)o1 (stereo not shown) | 11 |
